Screening results from PubChem BioAssay.
RORgamma inh: blocks mouse ROR gamma transcriptional activity. P51450. Drosophila S2 Gal4-RORgamma UAS-luciferase reporter, 20 h. Potency, µM (doses to about 53.6 µM), for the others: top-dose activity change, negative = inhibition, hits mostly inhibitors. 310,000 tested, 5.4% active. AID 2551; note: % is set by controls: 0 for no effect and ±100 for the full control effect; nearly all actives have a fitted effect of over 60% in size
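Luciferase reporter read in Schneider cells carrying Gal4-RORγ (mouse) and UAS-Photinus luciferase; cells given compound 1 h before 700 uM copper sulfate induction, then incubated 20 h at ambient temperature.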
GLP1R inv ag: inverse agonists of human GLP-1 receptor; P43220; HEK293 GLP-1R CRE-luciferase, luminescence, 24 h; GLP-1R form is constitutively active; Potency, µM (top dose mostly 38.3 µM), for the others: at the highest dose activity change, negative = inhibition, usual class: inhibitors; 410,000 tested, 1.6% active; AID 624417; note: % is set by controls: 0 for no effect and ±100 for the full control effect; nearly all actives have a fitted effect of over 55% in size
Target sequence (P43220 whole entry, looked up): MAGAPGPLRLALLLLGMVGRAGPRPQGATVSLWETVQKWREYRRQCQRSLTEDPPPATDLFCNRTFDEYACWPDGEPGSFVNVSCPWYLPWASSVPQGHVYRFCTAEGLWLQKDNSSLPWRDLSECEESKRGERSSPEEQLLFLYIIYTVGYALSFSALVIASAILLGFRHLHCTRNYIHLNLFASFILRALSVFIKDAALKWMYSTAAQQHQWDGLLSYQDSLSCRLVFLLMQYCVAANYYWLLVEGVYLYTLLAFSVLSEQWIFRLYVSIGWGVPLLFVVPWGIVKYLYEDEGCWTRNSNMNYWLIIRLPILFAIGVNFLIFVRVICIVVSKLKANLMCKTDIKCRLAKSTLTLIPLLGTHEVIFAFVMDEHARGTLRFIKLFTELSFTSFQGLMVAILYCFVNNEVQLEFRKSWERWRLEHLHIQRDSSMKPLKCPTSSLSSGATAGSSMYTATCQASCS
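HEK293 cells stably co-expressing constitutively active GLP-1R and a cAMP-responsive luciferase reporter were seeded in DMEM with 10% Nu serum, given compounds after 12 h, and incubated 24 h at 37 deg C. Luminescence was then read.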
GLP1R ag: agonists of human GLP-1 receptor; HEK293 GLP-1R CRE-luciferase, luminescence, 4-6 h; cells express a hypersensitive GLP-1R form; 380,000 tested, 0.007% active; P43220; Potency, µM (doses to about 45.6 µM), without a hit: top-dose activation, usual class: activators; note: % of control where 0% means no effect
Gal4-VP16 FLuc: inhibits Gal4-VP16 luciferase reporter, ROR gamma counter-screen | Potency, µM (highest dose often 53.6 µM), inactives show at the top dose activity, negative = inhibition, most hits filed as inhibitors | 310,000 tested, 3.5% active | Drosophila S2 Gal4-VP16 UAS-luciferase, luminescence, 20 h | AID 2546;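 note: Gal4-VP16 expression switched on by copper sulfate through the metallothionein promoter; % is set by controls: 0 for no effect and ±100 for the full control effect; nearly all actives have a fitted effect of over 50% in size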
HEK293 tox: cytotoxic in the GLP-1 receptor inverse agonist counter-screen; HEK293 cAMP-luciferase reporter cells, luminescence, 24 h; AID 624418; Potency, µM (highest dose often 38.3 µM), without a hit: top-dose activity change, negative = inhibition, hits mostly inhibitors; 410,000 tested, 0.13% active;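 note: loss of luciferase light is scored as toxicity; % is set by controls: 0 for no effect and ±100 for the full control effect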
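Seeding density was 200 cells/uL; after overnight-length (12 h) culture, 23 nL compounds went on for 24 h at 37 °C. Readout used a luciferase detection reagent, luminescence taken after 12 min at room temperature.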
* marks the source's active call; other numbers are inactive results; ? = inconclusive; . = no result given; [ ] = another dose, or the depositor's remark. A selection: hits, their analogues and other compounds. The true share with any hit is near 5.9%. Calls come from the whole dose curve; as a rule, active = well fitted curve in the direction sought with a large enough effect; inconclusive = small, poorly fitted or top-dose-only effect, or another doubt; inactive = no such curve, though single readings can be large; an effect the other way counts as inactive or inconclusive. Potency is the fitted concentration of half-maximal effect.

SMILES | RORgamma inh | GLP1R inv ag | GLP1R ag | Gal4-VP16 FLuc | HEK293 tox
CC1CN(C(=S)Nc2ccc(Cl)cc2)CC(C)O1 (stereo not given) | -43.4% | 18.8% | -3.8% | -25.1% | 0.4%
Cc1ccc(C(=O)NCC(c2ccc3c(c2)OCO3)N2CCOCC2)cc1C (stereo not given) | . | 0.4% | . | . | 5.6%
CCN(CC)CC(=O)Nc1sc(C)c(C)c1C(=O)c1ccc(C)cc1 | 11.2µM* | -17.5%[0.307 µM] | 0.0% | -7.0% | -5.3%[0.307 µM]
CC(C)Sc1n[nH]c2nc3c(c(=O)n12)C1(CCCC1)Cc1ccccc1-3 | 11.2µM* | . | . | -10.2% | .
Cc1ccc(Cc2c(C)nc3c(-c4ccccc4)c(C)[nH]n3c2=O)cc1 | . | ? | -2.2% | . | -8.0%
CC(C)(C)OC(=O)CNC(=O)c1nc[nH]c1C(=O)N1CCc2ccccc2C1 | 11.2µM* | 10.2% | -3.3% | ? | 13.3%
COc1ccc(C(C#N)c2ccc(=O)[nH]n2)cc1 (stereo not given) | -4.6% | 25.0% | 0.6% | 1.5% | -3.2%
Cc1ccc(S(=O)(=O)CC(=O)N2CCN(c3nc4c(F)cccc4s3)CC2)cc1 | . | -1.0% | . | . | -2.5%
CCC(=O)N1c2ccc(S(=O)(=O)CCC(=O)Nc3ccc(Br)c(C)c3)cc2CC1C (stereo not given) | . | ? | -1.7% | . | 6.5%
CCOc1ccc(Nc2nc(N)c3ccccc3n2)cc1 | 7.08µM* | 2.24µM* | -4.7% | ? | -31.7%
CCCN(CCC)S(=O)(=O)c1ccc(C(=O)O)cc1 | -24.6% | 7.9% | -1.8% | -22.0% | 5.2%
Cc1cccc(NC(=S)N/N=C/c2c[nH]c3ccccc23)c1 | 2.51µM* | ? | -2.8% | 5.62µM* | 0.7%
CCc1nc(SCc2cc(=O)c3cc(C)ccc3[nH]2)n[nH]1 | . | 7.4% | . | . | 14.4%
Cc1ccc(S(=O)(=O)CCC(=O)Nc2nnc(-c3ccco3)o2)cc1 | . | 10.6% | -14.7% | . | 3.1%
CCOC(=O)N1CCN(C(=S)NC(=O)C2CCCC2)CC1 | -34.7% | -1.5% | 2.9% | -7.5% | 6.3%
Cc1ccc(NC(=O)C2CCCN(c3nnc(C)c4c(C)n(-c5ccccc5)nc34)C2)cc1Cl (stereo not given) | . | 17.8% | . | . | -17.6%
Cc1ccc(C)c(NC(=O)CSc2n[nH]c(-c3ccccn3)n2)c1 | 6.31µM* | ? | 1.6% | ? | ?
O=C(NCCCc1ccccc1)Nc1ccccc1 | 30.3% | ? | 26.0% | 3.8% | 1.9%
S=C(Nc1ccccc1Cl)NC1CCC(NC(=S)Nc2ccccc2Cl)CC1 (stereo not given) | -30.7% | 5.1%[0.307 µM] | -8.3% | 0.4% | 17.4%[0.307 µM]
NNC(=O)c1cccc(COc2ccc(Br)cc2)c1 | ? | 5.01µM* | -2.1% | -96.6% | -16.1%
Cc1ccccc1N=CC1=C(O)c2ccccc2C1=O | 0.199µM* | -32.8% | -3.3% | 1.26µM* | 12.5%
NNC(=O)c1sc2cc(C(F)(F)F)cnc2c1-c1cccnc1 | 14.1µM* | 6.5% | 6.4% | ? | 4.3%
COc1ccc(CNc2ncnc3c2[nH]c2ccccc23)cc1 | ? | ? | 8.1% | 6.31µM* | 0.0%
O=C(CCS(=O)(=O)c1cccc2nsnc12)Nc1ccc(F)cc1 | . | 10.4% | 0.3% | . | 5.4%
COc1ccc(S(=O)(=O)c2cc(NS(=O)(=O)c3ccc(Cl)cc3)c(C)c(C)c2O)cc1 | . | ? | -3.1% | . | 0.8%
N#CCCn1c(=O)c(-c2cc(F)cc(F)c2)nc2cnc(Oc3cccc(Cl)c3)nc21 | 30.3% | . | . | 2.4% | .
NC1=NN=C(c2ccc3c(c2)OCCO3)CS1 | 10µM* | ? | -0.8% | 10µM* | -10.3%
COc1cc(/C=N\n2nnnc2N)ccc1OCc1ccc(F)cc1 | -4.2% | 1.8% | -2.3% | ? | -18.9%
